Results reported in the supplement of paper PMC7866885, “A novel bicyclic 2,4-diaminopyrimidine inhibitor of Streptococcus suis dihydrofolate reductase” (PeerJ, 2021).
± gives the standard deviation.

system: Streptococcus suis HE06; experiment: percent growth relative to DMSO control; higher = less growth inhibition; settings: 10 µM; incubation time 18 h
Protocol: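 CLSI broth microdilution: 5x10^4 CFU of Streptococcus suis (strain P1/7 or HE06) incubated with 10 µM Pathogen Box compound in cation-adjusted Mueller Hinton broth, 37 °C, 5% CO2, 18 h. Growth read as OD600 and expressed as percent of the DMSO-treated control (100%); mean ± SD of three independent experiments.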

| SMILES | percent growth |
| --- | --- |
| Cc1ccc(NC(=O)c2nc[nH]c2C(=O)Nc2nc3ccccc3[nH]2)c(C)c1 | 47.8 ± 38% |
| CNC1C(OC2C(OC3C(O)C(O)C(NC(=N)N)C(O)C3NC(=N)N)OC(C)C2(O)C=O)OC(CO)C(O)C1O (stereo not drawn) | 99.9 ± 10% |
| Clc1ccc(-n2cc(COc3ccnc4ccccc34)nn2)cc1 | 84.2 ± 6% |
| Cc1cc(C(=O)Nc2ccc(-c3ccccc3)cc2)no1 | 103 ± 36% |
| CNC(=O)CNc1nc(-c2ccccn2)nc2scc(-c3ccccc3)c12 | 87.1 ± 13% |
| Nc1ncc(-c2ccc(C(F)(F)F)nc2)cc1-c1ccc(C(F)(F)F)nc1 | 98.8 ± 13% |
| CCn1ncc2c(NC3CCOCC3)c(CNC(=O)c3ccnn3C)c(C)nc21 | 109 ± 24% |
| NS(=O)(=O)c1cncc(-c2ccc3nccc(-c4cn[nH]c4)c3n2)c1 | 102 ± 33% |
| Cc1ncc(-c2ccnc(Nc3ccc(S(C)(=O)=O)cc3)n2)n1C(C)C | 89.7 ± 4.3% |
| Cc1ccc2cc(C3NC(=O)c4ccccc4N3)c(Cl)nc2c1 (stereo not drawn) | 72.4 ± 16% |
| CN1CCN(c2cc(-c3ccc(F)cc3)nc(-c3ccncc3)n2)CC1 | 83.6 ± 3.7% |
| Cc1ccc2[nH]c(C3CCCNC3)c(-c3ccncc3)c2c1 (stereo not drawn) | 108 ± 31% |
| CC(C)(C)C(=O)N(CCCCCCN1C[C@H](O)[C@@H](O)[C@H](O)[C@H]1CO)C1CCCCCC1 | 122 ± 27% |
| Cc1cc(NCC(C)C)c2n[nH]c(-c3ccccc3)c2n1 | 81.1 ± 5.3% |
| Cc1cc(C(=O)Nc2cnn(Cc3ccc(Cl)cc3Cl)c2)no1 | 94.2 ± 5.5% |
| O=C(NCc1cc(Cl)cc(Cl)c1)c1c(C(F)(F)F)nc2ccccn12 | 84.6 ± 3.8% |
| C[C@]1(O)C[C@@H](c2nc(-c3ccc4ccc(-c5ccccc5)nc4c3)c3c(N)nccn32)C1 | 81.6 ± 9.1% |
| CNC(=O)c1nn(C)c2c1C(C)(C)Cc1cnc(Nc3ccc(N4CCN(C)CC4)cc3)nc1-2 | 88.7 ± 21% |
| CCOc1ccccc1NC(C)C(=O)Nc1cc(C(F)(F)F)ccc1N1CCOCC1 (stereo not drawn) | 115 ± 20% |

| SMILES | percent growth |
| --- | --- |
| CCN(CC)S(=O)(=O)c1ccc(C(=O)Nc2cc(C)nn2-c2nc(C)c(C)c(=O)[nH]2)cc1 | 0.274 ± 0.47% |
| CS(=O)(=O)c1ccc(C(=O)N(CC2CCCO2)c2nc3ccccc3s2)cc1[N+](=O)[O-] (stereo not drawn) | 91.7 ± 7.5% |
| Cc1nn(C)cc1C(C)Nc1nncc(-c2ccc(C(F)(F)F)cc2)n1 (stereo not drawn) | 116 ± 20% |
| Nc1ncnc2c1ncn2[C@@H]1O[C@H](COS(=O)(=O)NC(=O)c2ccccc2O)[C@@H](O)[C@H]1O | 97.4 ± 8.2% |
| COc1ccc(Nc2ccccc2NC(=O)c2ccc(O)nc2)cc1 | 86.7 ± 11% |
| COc1cccc(OC)c1C(=O)Nc1ccc(Cl)c(-c2nc3ccccc3s2)c1 | 98.9 ± 8.3% |
| CC(C)N=c1cc2n(-c3ccc(Cl)cc3)c3ccccc3nc-2cc1Nc1ccc(Cl)cc1 | 29.6 ± 51% |
| Brc1cncc(-c2cc(NCCCn3ccnc3)nc(-c3ccccc3)n2)c1 | 46.7 ± 37% |
| COc1nc2ccc(Br)cc2cc1[C@@H](c1ccccc1)[C@@](O)(CCN(C)C)c1cccc2ccccc12 | 59.8 ± 13% |
| COc1ccc(-c2cncc3ccc(C(=O)NCCCn4ccnc4)nc23)cc1 | 103 ± 28% |
| CCc1ccc(C(NCc2nc(N)nc(N(C)C)n2)C(C)C)cc1 (stereo not drawn) | 12.8 ± 16% |
| CC(=O)Nc1ccc(NC(=O)c2cc(-c3cc(Cl)ccc3O)[nH]n2)cc1 | 96.5 ± 11% |
| CN1CCN(S(=O)(=O)c2ccc(-c3ccc4c(Nc5ccc6nn[nH]c6c5)ccnc4c3)cc2)CC1 | 103 ± 42% |
| CC(C)(C)c1cc(C(=O)N2CCN(c3nccnc3C#N)CC2)n(Cc2ccccc2)n1 | 93.1 ± 32% |
| O=C(Nc1cccnc1)c1c(O)c2cccc3c2n(c1=O)CC3 | 78.3 ± 3.7% |
| COc1ccc2nc(C)cc(OCC(=O)Nc3ccccc3OC)c2c1 | 89.9 ± 9.3% |
| O=C(NCc1nnc2n1CCCCC2)c1ccc(-c2ccc(F)cc2)o1 | 82.7 ± 15% |
| CN1CCN(c2nccc3nc(-c4ccc(F)c(F)c4)[nH]c23)CC1 | 82.2 ± 21% |
| CCCCc1ccc(NC(=O)Nc2ccc(O[C@H]3CCCC[C@@H]3N(C)c3ccccc3)c(F)c2)cc1 | 77.8 ± 26% |
